SENP7 block = SENP7 protease inhibitors, primary screen, biochemical, luminescence, uHTS; 330,000 tested, 1.5% active; inhibition, % at 5 µM; recombinant SENP7, Z-RLRGG-aminoluciferin luminescence, 40 min; Sentrin-specific protease 7 (Homo sapiens), Q9BQF6;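 active = inhibition above about 50% at the single test dose, limit read from the data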;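 also: plate controls were DMSO with enzyme for no effect and no enzyme buffer wells for full effect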
Target sequence (Q9BQF6 706-1050 limits assumed): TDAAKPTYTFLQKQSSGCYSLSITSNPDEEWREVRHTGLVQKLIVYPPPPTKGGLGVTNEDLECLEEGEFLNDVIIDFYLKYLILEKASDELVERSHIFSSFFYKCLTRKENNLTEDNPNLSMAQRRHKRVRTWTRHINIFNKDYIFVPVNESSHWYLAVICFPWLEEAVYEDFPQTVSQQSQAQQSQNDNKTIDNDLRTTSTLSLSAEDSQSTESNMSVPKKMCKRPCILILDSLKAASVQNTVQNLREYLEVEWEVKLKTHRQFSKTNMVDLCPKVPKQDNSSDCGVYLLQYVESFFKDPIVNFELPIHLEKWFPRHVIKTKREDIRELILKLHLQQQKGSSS
SENP6 block = SENP6 protease inhibitors, primary screen, biochemical, luminescence, uHTS. Recombinant SENP6 catalytic domain, aminoluciferin luminescence. inhibition, % at 10 µM. Sentrin-specific protease 6 (Homo sapiens), Q9GZR1. 330,000 tested, 1.8% active;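 active = inhibition above about 50% at the single tested dose, limit read from the data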;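 also: plate controls were DMSO wells with enzyme for no effect and DMSO wells lacking enzyme for full effect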
SENP8 block-1 = SENP8 protease inhibitors, primary screen, biochemical, luminescence; Sentrin-specific protease 8 (Homo sapiens), Q96LD8; purified SENP8, Z-RLRGG-aminoluciferin cleavage; inhibition, % at 10 µM; 330,000 tested, 1.2% active; in the data active = inhibition above about 50%
SENP8 block-2 = human SENP8 protease inhibitors, primary screen, biochemical, fluorescence, Nedd8 protein substrate, uHTS; Sentrin-specific protease 8 (Homo sapiens), Q96LD8; recombinant SENP8; inhibition, % at 20 µM; 360,000 tested, 0.64% active; AID 602440, 2012; in the data active = inhibition mostly above about 40%, no sharp cut-off; inactive = mostly below about 27%
Platelet DG rel = inhibitors of platelet dense granule secretion, primary screen, cell-based, MLPCN, human platelets. human platelet-rich plasma, SFLLRN dense granule ATP release, luminescence. inhibition, %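 (compounds screened at 7.5 µM in platelet-rich plasma)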. 300,000 tested, 0.22% active. AID 1663, 2009;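 active = mean replicate score, as percent of positive control, at or above 50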
SENP8 conf = SENP8 protease inhibitors, retest, confirmation, biochemical, luminescence, single concentration | shares compounds with SENP7 block | Recombinant SENP8, Z-RLRGG-aminoluciferin luminescence, 60 min | inhibition, % at 12.5 µM | 6,200 tested, 40% active | AID 488912, 2010;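 active = mean inhibition across replicates above about 50%, limit read from the data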
SENP6 conf = SENP6 protease inhibitors, confirmation, biochemical, luminescence, single concentration; AID 488915, 2010; 6,200 tested, 58% active; inhibition, % at 12.5 µM; recombinant SENP6, Z-RLRGG-aminoluciferin luminescence; shares compounds with SENP7 block
SENP7 conf = SENP7 protease inhibitors, retest, confirmation, biochemical, luminescence, single concentration; shares compounds with SENP7 block; recombinant SENP7, Z-RLRGG-aminoluciferin luminescence, 40 min; inhibition, % at 12.5 µM; 6,200 tested, 69% active
Casp3 select = caspase-3 protease inhibitors, confirmation, selectivity assay for SENP inhibitor project, biochemical, single concentration; shares compounds with SENP7 block; purified caspase-3, Z-DEVD-aminoluciferin luminescence, 60 min; inhibition, % at 12.5 µM; 6,200 tested, 60% active;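 active = mean inhibition above about 50%, limit read from the data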;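 also: plate controls were enzyme with DMSO for no effect and wells without caspase-3 for full effect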
Target sequence (P42574 28-227 limits assumed): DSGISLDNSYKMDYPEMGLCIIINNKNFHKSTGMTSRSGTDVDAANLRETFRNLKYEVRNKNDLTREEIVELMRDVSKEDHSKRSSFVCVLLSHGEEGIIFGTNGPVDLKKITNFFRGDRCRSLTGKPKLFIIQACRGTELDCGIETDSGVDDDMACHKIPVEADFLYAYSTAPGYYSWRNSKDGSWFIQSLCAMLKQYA
Luc interf = counter-screen for SENP inhibitors: luminescence interference | shares compounds with SENP7 block | Pre-incubated SENP8/Z-RLRGG-aminoluciferin, luciferase luminescence interference | inhibition, % at 12.5 µM | 6,200 tested, 39% active | AID 488919;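 active = mean inhibition above about 50% when retested at one dose, limit read from the data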;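 also: plate controls were DMSO wells with completed reaction for no effect and substrate without enzyme for full effect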
* hit, by the source's call; . = no result shown. Shown are actives, neighbours in structure and some others; about 2.4% of the full set was active somewhere.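 The calls were made as follows, unless noted: active = mean inhibition above about 50% in the one-dose retest (limit read from the data); inactive = the rest.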

SMILES	SENP7 block	SENP6 block	SENP8 block-1	SENP8 block-2	Platelet DG rel	SENP8 conf	SENP6 conf	SENP7 conf	Casp3 select	Luc interf
Cc1ccccc1CC(=O)Nc1ccc(C(=O)N2CCCC2)cc1	55*	41	17	8	48	44	40	69*	78*	53*
O=C(Nc1ccc(-c2nc3ccccc3o2)cc1)C1CCCO1 (centres undefined)	91*	94*	80*	-292	56*	91*	92*	100*	93*	48
Nc1ccc2nc(-c3ccc(N)c(Cl)c3)[nH]c2c1	34	60*	35	-449	20	62*	59*	81*	78*	63*
COc1ccc(S(=O)(=O)N2CCCCC2)cc1C(=O)N1CCCC1	2	-23	2	5	-3	.	.	.	.	.
Cc1n[nH]c(=O)nc1N/N=C/c1ccc(O)c([N+](=O)[O-])c1	65*	65*	36	55*	18	50*	39	82*	77*	8
CCN(CC)c1ccc(/C=N/N2C(=O)c3ccccc3C2=O)cc1	45	63*	33	-4	-3	-6	16	-5	-1	-1
COc1cc(NC(=O)c2cc3sccc3n2C)cc(OC)c1	66*	64*	50*	-10	2	6	60*	84*	40	65*
O=C(CSc1ncnc2c1cnn2-c1ccccc1)NCC1CCCO1 (centres undefined)	15	22	17	-64	-2	.	.	.	.	.
Cc1ccc(OCCOC(=O)c2sc(=S)n(C)c2C)cc1	9	-3	-3	11	-2	.	.	.	.	.
Cc1cc(/C(N)=N/OC(=O)c2cccc(Cl)c2)no1	13	31	13	36	8	.	.	.	.	.
CN(C(=O)c1ccc(-c2ccccc2)cc1)C1CCCCC1	29	61*	37	7	8	14	20	30	22	4
CCCCCC(=O)N1C[C@H](O)[C@@H](n2cc(C3CC3)nn2)C[C@@H]1c1ccc(Cl)cc1	.	.	.	2	.	.	.	.	.	.
CC(C)COc1cccc(C(=O)N(CC(=O)Nc2ccccc2C(F)(F)F)Cc2ccco2)c1	4	-5	2	3	.	.	.	.	.	.
O=C(COC(=O)c1ncc(Cl)c(Cl)c1Cl)Nc1ccc(Cl)cn1	5	-9	-8	-91	-24	.	.	.	.	.
O=C(O)C(c1ccccc1)C1(O)CC2CCC1C2 (centres undefined)	.	.	.	9	.	.	.	.	.	.
Cc1c(C(=O)Nc2nc3ccccc3[nH]2)oc2ccccc12	57*	69*	38	-156	8	-27	60*	89*	65*	7
CC(=O)Nc1ccc(C=NNc2ccc([N+](=O)[O-])cn2)cc1	.	.	.	-242	.	.	.	.	.	.
CCOC(=O)c1ccc(NC(=O)c2nc[nH]c2C(=O)NC[C@H](C)O)cc1	.	.	.	0	.	.	.	.	.	.
O=C(Oc1ccc(-c2ccccc2)cc1)N1CCCCC1	33	53*	18	0	-12	-4	-5	-6	-2	-4
CCn1c(C)nc2cc(-c3nc4n(n3)Cc3ccccc3-4)ccc21	100*	96*	96*	-6	97*	99*	100*	103*	99*	86*
COc1cc(C)c(C(=O)Oc2cc(C)c(C(=O)O)c(O)c2)c(O)c1	-3	56*	55*	34	-1	42	35	64*	22	59*
CN(C)c1ccc(N=Nc2cccc3ccoc23)cc1	90*	86*	84*	24	0	77*	77*	94*	48	28
O=C(/C=C/Nc1cccc(F)c1)c1ccco1	73*	82*	52*	-265	13	-10	72*	94*	85*	78*
O=C(COc1ccc2c(c1)oc(=O)c1ccccc12)NC(Cc1ccc(Cl)cc1)C(=O)O (centres undefined)	4	-5	-2	-183	-2	.	.	.	.	.
Cc1nc(SCCC(=O)O)c2cc(-c3ccccc3)sc2n1	60*	72*	71*	-83	-7	46	76*	14	82*	48
SMILES	SENP7 block	SENP6 block	SENP8 block-1	SENP8 block-2	Platelet DG rel	SENP8 conf	SENP6 conf	SENP7 conf	Casp3 select	Luc interf
CC(C)CN1CCC(=O)N([C@H](CO)c2ccccc2)CC1	-8	-6	2	.	1	.	.	.	.	.
O=C1CC(c2ccc(O)cc2)Oc2cc(O)cc(O)c21 (centres undefined)	5	27	17	-1	-1	.	.	.	.	.
O=c1c2sc(-c3ccccc3)cc2nc2n1CCCCC2	43	54*	37	22	0	38	37	74*	47	54*
CCN(C(=O)COC(=O)c1cccnc1Nc1cccc(C(F)(F)F)c1)C1CCS(=O)(=O)C1 (centres undefined)	72*	63*	50	-42	0	66*	64*	86*	50	64*
O=C(O)c1ccc(-c2noc(-c3cccc(F)c3)n2)cc1	96*	97*	95*	8	40	98*	99*	101*	97*	95*
Cc1cc(C(=O)N/N=C/c2ccccc2)c(C)o1	74*	47	34	21	4	59*	57*	85*	83*	60*
O=C(Nc1ccccc1C(=O)O)c1cccc(F)c1	38	75*	51*	24	-20	75*	70*	92*	87*	75*
Cc1ccnc(NC(=O)c2ccc(C(=O)c3ccccc3)cc2)c1	70*	80*	73*	-1	20	72*	69*	93*	85*	78*
CC(C)(C)c1ccc(/C=C/C(=O)Nc2cccnc2)cc1	83*	85*	76*	18	-4	10	80*	95*	59*	55*
Cc1ccc(-c2cc(C(=O)Nc3cc(C)ccc3O)no2)cc1	.	.	.	7	4	.	.	.	.	.
C=C1C[C@H](O[C@@H]2O[C@H](CO)[C@@H](O)[C@H](O)[C@H]2O)[C@@H]2[C@H](OC(=O)[C@H]2C)[C@H]2[C@H](C)[C@H](O)C[C@@H]12	-3	2	6	19	.	.	.	.	.	.
O=C(CC(=O)c1ccccc1)Nc1cccnc1	-2	-20	-17	4	4	.	.	.	.	.

Screens as filed in PubChem.
